Results on 18 compounds are retold here after paper PMC11062922 (Nature Chemical Biology, 2023).

Each structure is given as a SMILES string. Like-named read-outs stand apart in the source and are kept apart here.

Holding throughout (design): species or system human, MV4-11 + K-562 + COLO205 + SK-N-BE2 + OVCAR-8
One assay has as its system CDK2. The settings on record: read-out: apparent Kd, n = 1.
A further assay relates to PRKCA. To be noted: read-out: apparent Kd, n = 1.
For a further assay, the system named is RPS6KA3. The settings on record: read-out: apparent Kd; compound concentrations: 100 nM and 1000 nM (sheet 'Samples'), CATDS: 2.8652335073443402E-2; n = 1.
In a further assay the test system is RPS6KB1. The settings on record: read-out: apparent Kd, n = 1.
For a further assay, the system named is AURKB. The settings on record: read-out: apparent Kd, n = 1.
The subject of the next assay is NUAK2. The settings on record: read-out: apparent Kd; compound concentrations: 100 nM and 1000 nM (sheet 'Samples'), CATDS: 1.7918277394981801E-2; n = 1.
Another assay deals with MARK2. The settings on record: read-out: apparent Kd; compound concentrations:100 nM and 1000 nM (sheet 'Samples'); n = 1.
In a further assay the test system is CDC42BPB. The settings on record: read-out: apparent Kd, n = 1.
For another assay, the system named is CIT. To be noted: read-out: apparent Kd, n = 1.
The next assay concerns PKN2. To be noted: read-out: apparent Kd, n = 1.
Another assay concerns PIK3CD. To be noted: read-out: apparent Kd, compound concentrations: 100 nM and 1000 nM (sheet 'Samples'), n = 1.
For the next assay, the system named is MAPK14. To be noted: read-out: apparent Kd; compound concentrations: 100 nM and 1000 nM (sheet 'Samples'), CATDS: 3.1976912509304997E-2; n = 1.
Another assay concerns MAP3K11. The settings on record: read-out: apparent Kd; compound concentrations:100 nM and 1000 nM (sheet 'Samples'); n = 1.
The mark [1] stands for this setting: compound concentrations:100 nM and 1000 nM (sheet 'Samples').

On to `CNCC1CCn2c(c(C3=C(c4cn(C)c5ccccc45)C(=O)NC3=O)c3ccccc32)C1` (stereo not drawn) [RO0318676-000], for which the potency estimated from few doses was 1540 nM with CDK2 (compound concentrations: 100 nM and 1000 nM (sheet 'Samples'), CATDS: 2.9072745389082302E-2); 11.4 nM with PRKCA (compound concentrations: 100 nM and 1000 nM (sheet 'Samples'), CATDS: 0.32206529387914401); 1620 nM in the assay with RPS6KA3; 600 nM in the assay with RPS6KB1 (compound concentrations: 100 nM and 1000 nM (sheet 'Samples'), CATDS: 3.9813258984907299E-2).

Consider `Cl.Nc1nc(-c2ccc3c(c2)C(=Cc2cc(Br)c(O)c(Br)c2)C(=O)N3)cs1` [GW407323A], for which the potency estimated from few doses in the assay with CDK2 (compound concentrations: 100 nM and 1000 nM (sheet 'Samples'), CATDS: 3.5649543484101501E-2) was 720 nM.

Turning to `Cl.Cn1cc(C2=C(c3c4n(c5ccccc35)CCNC4)C(=O)NC2=O)c2ccccc21` [RO0318365-001], in the assay on PRKCA (compound concentrations: 100 nM and 1000 nM (sheet 'Samples'), CATDS: 4.6045234882761202E-2), the potency estimated from few doses was 2150 nM.

As to `Nc1nc(-c2ccc3c(N)n[nH]c3c2)cc(N2CCCC(NC(=O)c3ccccc3)C2)n1` (stereo not drawn) [GSK2286775B], in the assay with AURKB (setting [1]), the potency estimated from few doses is 414 nM.

With `NS(=O)(=O)c1ccc(NC=C2C(=O)Nc3ccc4ncsc4c32)cc1` [GW589933X], the potency estimated from few doses was 1370 nM in the assay on AURKB (compound concentrations: 100 nM and 1000 nM (sheet 'Samples'), CATDS: 1.80896314222295E-2); 65.8 nM in the assay on CDK2 (compound concentrations: 100 nM and 1000 nM (sheet 'Samples'), CATDS: 6.9687110689249002E-2); 1420 nM in the assay on NUAK2.

For the compound `COc1cc2ncn(-c3cc(OCc4ccccc4S(C)(=O)=O)c(C#N)s3)c2cc1OC` [GSK319347A], the potency estimated from few doses with AURKB (compound concentrations: 100 nM and 1000 nM (sheet 'Samples'), CATDS: 0.10534744790645301) is 893 nM.

Turning to `COc1cc[nH]c1/C=C1\C(=O)Nc2ccc(F)c(C#C[C@@H](O)[C@@H](N)[C@@H](C)O)c21` [RO0283120-000], the potency estimated from few doses in the assay on MARK2 is 803 nM.

As to `CCn1c(-c2nonc2N)nc2cncc(C(=O)N3CC[C@H](N)C3)c21.Cl` [SB-772077-B], the potency estimated from few doses with CDC42BPB (setting [1]) is 932 nM; in the assay with CIT (setting [1]), 1450 nM; in the assay with PKN2 (setting [1]) it was 73.8 nM; in the assay with PRKCA (setting [1]) it was 826 nM; with RPS6KB1 (setting [1]), 93.8 nM.

For `CC(C)(CO)CNC(=O)c1ccc2c(c1)/C(=N/Nc1ccc(S(N)(=O)=O)cc1)C(=O)N2` [GW301784X], the potency estimated from few doses in the assay with CDK2 (setting [1]) was 87.1 nM.

`Nc1nccc(-c2ccc3c(N)n[nH]c3c2)n1` [GSK1034945A]: the potency estimated from few doses in the assay on MARK2 is 1440 nM.

Regarding `NS(=O)(=O)c1ccc(N/N=C2\C(=O)Nc3ccc4ncccc4c32)cc1` [GW305178X], the potency estimated from few doses in the assay on CDK2 (compound concentrations: 100 nM and 1000 nM (sheet 'Samples'), CATDS: 0.10178285521581799) is 134 nM.

Take `Cl.Cl.NCC(NC(=O)c1cc(-c2ccnc3[nH]ccc23)cs1)c1ccccc1.NCC(NC(=O)c1cc(-c2ccnc3[nH]ccc23)cs1)c1ccccc1` (stereo not drawn) [GSK1229959A]: the potency estimated from few doses in the assay on CDC42BPB (compound concentrations: 100 nM and 1000 nM (sheet 'Samples'), CATDS: 9.85023329891931E-2) was 8.96 nM; in the assay with CIT (compound concentrations: 100 nM and 1000 nM (sheet 'Samples'), CATDS: 3.2542810657946203E-2) it was 113 nM; in the assay with PIK3CD (CATDS: 7.85579878499649E-2) it was 13.2 nM; with PKN2 (compound concentrations: 100 nM and 1000 nM (sheet 'Samples'), CATDS: 3.5150417589149101E-2), 88.5 nM; in the assay with RPS6KB1 (compound concentrations: 100 nM and 1000 nM (sheet 'Samples'), CATDS: 2.0581414615248698E-2), 679 nM.

With `Cl.Cl.NC[C@H](CC1CCCCC1)NC(=O)c1ccc(-c2ccnc3[nH]ccc23)s1.NC[C@H](CC1CCCCC1)NC(=O)c1ccc(-c2ccnc3[nH]ccc23)s1` [GSK1581428A], the potency estimated from few doses in the assay on CDC42BPB (setting [1]) was 10.5 nM; in the assay with PKN2 (setting [1]), 452 nM; in the assay on PRKCA (setting [1]), 2080 nM; in the assay with RPS6KB1 (setting [1]), 179 nM.

For `CCC(CC)(CC)n1cnc2c(N)ncnc21` [SKF-97620], the potency estimated from few doses with MAPK14 is 857 nM; in the assay on PIK3CD (CATDS: 0.27263149415517701), 20.5 nM.

Consider `CCn1c(-c2nonc2N)nc2cncc(Br)c21` [SB-738004], for which the potency estimated from few doses was 1970 nM with CDC42BPB (setting [1]), 122 nM with PKN2 (setting [1]), 1290 nM in the assay on PRKCA (setting [1]) and 360 nM in the assay on RPS6KB1 (setting [1]).

Turning to `CN[C@H](C#Cc1c(F)ccc2c1/C(=C/c1[nH]ccc1OC)C(=O)N2)CO.Cl` [RO0283049-001], the potency estimated from few doses with CDK2 (compound concentrations: 100 nM and 1000 nM (sheet 'Samples'), CATDS: 2.1826327845386101E-2) is 1310 nM.

For the compound `CN(C)c1ccc2c(c1)/C(=C/Nc1ccc(S(N)(=O)=O)cc1)C(=O)N2` [GW416469X], in the assay with PIK3CD (CATDS: 0.23489654545894101), the potency estimated from few doses was 138 nM.

Regarding `O=C(Nc1n[nH]c2nc(-c3ccccc3O)ccc12)C1CC1` [SB-711880], the results for the potency estimated from few doses in the assay on MAP3K11 and in the assay with MARK2 were 1520 nM and 2380 nM, respectively.
